About 83,000 compounds went through this panel and 20% of them were active in at least one assay; those are over-represented in the sample as a whole.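 Treatment: one concentration, 48 hours, 96-well format. Scoring: percent growth, with anything below 10 considered active.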 Values without a mark were called inactive. The source made the active and inactive calls.

Some test systems named below: RPMI-8226 leukemia; OVCAR-8 ovarian; OVCAR-5 ovarian; OVCAR-4 ovarian; SK-OV-3 ovarian; IGROV1 ovarian; OVCAR-3 ovarian; HS 578T breast; NCI/ADR-RES ovarian; T-47D breast.
Assay in all cases: NCI-60 one-dose screen, 48 h (100 = growth as untreated, 0 = no growth, -100 = all killed)
What all share (settings): 10 µM unless noted

Turning to `NNC(=O)CNC(=O)Nc1n[nH]c(=S)s1`, the growth was 93% with RPMI-8226 leukemia; 104% in the assay with OVCAR-8 ovarian; 97.6% in the assay with OVCAR-5 ovarian; 117% with OVCAR-4 ovarian; 99.8% in the assay with SK-OV-3 ovarian; 102% in the assay with IGROV1 ovarian. In addition, the growth in the assay on OVCAR-3 ovarian is 108%; with HS 578T breast, 90.9%; with NCI/ADR-RES ovarian, 104%; in the assay on T-47D breast, 101%.
With `CSc1nc2c(c(=O)[nH]1)N=C1c3ccccc3C(=O)C1C(c1ccccc1)N2` (stereo not given), the growth with RPMI-8226 leukemia is 36.2%; in the assay with OVCAR-8 ovarian, 61.3%; in the assay on OVCAR-5 ovarian, 82.5%; in the assay with OVCAR-4 ovarian it was 72.6%; with SK-OV-3 ovarian, 64.3%; in the assay with IGROV1 ovarian it was 17.4%. For the same compound, the growth in the assay on OVCAR-3 ovarian is -12% (active); in the assay with HS 578T breast, 48.2%; with NCI/ADR-RES ovarian it was 38.3%; with T-47D breast, 43.9%.
Consider `CCN(CCO)CCNc1ccc(C)c2sc3cc(Cl)ccc3c(=O)c12`, for which the growth is 28.2% in the assay on RPMI-8226 leukemia; 38.6% in the assay with OVCAR-8 ovarian; 64.4% in the assay with OVCAR-5 ovarian; 70.8% in the assay on OVCAR-4 ovarian; 62.2% in the assay with SK-OV-3 ovarian; 56.6% with IGROV1 ovarian. Further, the growth was 39.3% with OVCAR-3 ovarian, 41.9% in the assay on HS 578T breast, 45.4% with NCI/ADR-RES ovarian and 53.9% with T-47D breast.
Turning to `COc1cccc(/C=C/C(=O)c2c(C)nc3ccccc3c2/C=C/c2ccccc2)c1OC`, the growth was 6.11% (active) in the assay on RPMI-8226 leukemia; 21.6% in the assay on OVCAR-8 ovarian; 36.4% in the assay on OVCAR-5 ovarian; 46.3% with OVCAR-4 ovarian; 89.8% with SK-OV-3 ovarian; 20.9% in the assay on IGROV1 ovarian. The growth with OVCAR-3 ovarian was 2.68% (active); in the assay with HS 578T breast it was 37.5%; in the assay on NCI/ADR-RES ovarian, 10%; in the assay with T-47D breast, 11.2%.
`CC1=C(C(=O)OCC2CCN(C(=O)OC(C)(C)C)CC2)[C@H](c2cccc(Br)c2)C2=C(CC(C)(C)CC2=O)N1`: the growth is 18.6% in the assay on RPMI-8226 leukemia; 21.7% in the assay with OVCAR-8 ovarian; 64.8% in the assay with OVCAR-5 ovarian; 40% in the assay on OVCAR-4 ovarian; 56% in the assay on SK-OV-3 ovarian; 35.9% in the assay on IGROV1 ovarian. For the same compound, the growth with OVCAR-3 ovarian is 30.9%; in the assay with HS 578T breast, 53.5%; in the assay on NCI/ADR-RES ovarian, 25.3%; in the assay on T-47D breast, 22%.
In the case of `Cn1c2c(c(=O)[nH]c1=O)NC1=C(C(=O)c3ccccc31)C1(C=C(O)c3ccccc31)N2` (stereo not given), the growth in the assay with RPMI-8226 leukemia is 105%; with OVCAR-8 ovarian, 107%; in the assay on OVCAR-5 ovarian, 111%; in the assay on OVCAR-4 ovarian, 71.3%; in the assay on SK-OV-3 ovarian it was 111%; in the assay on IGROV1 ovarian, 95.5%. The growth with OVCAR-3 ovarian was 95.4%; in the assay with HS 578T breast, 110%; in the assay on NCI/ADR-RES ovarian, 117%; in the assay on T-47D breast, 108%.
With `CC(=O)SC1CC(=O)C=C2CCC3C4CCC(=O)OC4(C)CCC3C21C` (stereo not given), the growth in the assay on RPMI-8226 leukemia is 103%; with OVCAR-8 ovarian it was 98.9%; in the assay on OVCAR-5 ovarian, 99.7%; in the assay on OVCAR-4 ovarian it was 122%; with SK-OV-3 ovarian, 113%; in the assay with IGROV1 ovarian, 147%. Moreover, the growth in the assay on OVCAR-3 ovarian was 106%; with HS 578T breast, 114%; in the assay on NCI/ADR-RES ovarian, 110%; in the assay on T-47D breast, 122%.
On to `O=c1oc2ccc(Br)cc2c(=O)n1-c1ccc(Cl)cc1F`, for which the growth was -25.5% (active) in the assay on RPMI-8226 leukemia; 9.88% (active) with OVCAR-8 ovarian; 23.5% in the assay with OVCAR-5 ovarian; 15.1% in the assay with OVCAR-4 ovarian; 1.82% (active) with SK-OV-3 ovarian; 15.7% in the assay with IGROV1 ovarian. In addition, the growth is 7.85% (active) with OVCAR-3 ovarian, -5.24% (active) in the assay with HS 578T breast, 8.34% (active) in the assay with NCI/ADR-RES ovarian and -1.08% (active) with T-47D breast.
In the case of `CC1=CCC(OC(=O)C(C)(C)CCC(O)(C(=O)OC2(C(C)C)CCC3(C)OC3C2)C(C)C)(C(C)C)CC1` (stereo not given), the growth with RPMI-8226 leukemia was -37.8% (active); in the assay on OVCAR-8 ovarian, -41.7% (active); in the assay on OVCAR-5 ovarian, -77.9% (active); in the assay with OVCAR-4 ovarian, -84.1% (active); with SK-OV-3 ovarian, -92.2% (active); with IGROV1 ovarian, -60.5% (active). The growth in the assay with OVCAR-3 ovarian is -97% (active); in the assay with HS 578T breast, -7.09% (active); with NCI/ADR-RES ovarian it was -9.23% (active); in the assay on T-47D breast it was -55.2% (active).
Consider `Brc1ccc(Nc2nc3ccccc3nc2Nc2ccc(Br)cc2)cc1`, for which the growth in the assay with RPMI-8226 leukemia was -12.3% (active); in the assay on OVCAR-8 ovarian it was -31.4% (active); in the assay with OVCAR-5 ovarian, 6.38% (active); in the assay with OVCAR-4 ovarian, 12.7%; in the assay with SK-OV-3 ovarian, -16.7% (active); with IGROV1 ovarian it was 1.3% (active). Further, the growth is -55.4% (active) in the assay on OVCAR-3 ovarian, -1.34% (active) in the assay on HS 578T breast, 5.04% (active) with NCI/ADR-RES ovarian and -4.85% (active) in the assay with T-47D breast.
`CCCCCCCCCCOC(=O)c1ccccc1C(=O)OCCCC`: the growth in the assay with RPMI-8226 leukemia is 101%; with OVCAR-8 ovarian it was 109%; in the assay with OVCAR-5 ovarian, 103%; in the assay on OVCAR-4 ovarian, 115%; with SK-OV-3 ovarian it was 114%; with IGROV1 ovarian, 118%. For the same compound, the growth in the assay on OVCAR-3 ovarian was 106%; in the assay with HS 578T breast it was 118%; in the assay with NCI/ADR-RES ovarian, 107%; in the assay with T-47D breast it was 106%.
Consider `Cc1ccc2[nH]c(=O)cc(-n3nncc3Cn3c4ccccc4c4ccccc43)c2c1`, for which the growth was 109% in the assay with RPMI-8226 leukemia; 94.9% in the assay on OVCAR-8 ovarian; 104% in the assay on OVCAR-5 ovarian; 98.7% with OVCAR-4 ovarian; 91.4% in the assay with SK-OV-3 ovarian; 103% with IGROV1 ovarian. In addition, the growth with OVCAR-3 ovarian is 101%; in the assay on HS 578T breast, 88.4%; in the assay on NCI/ADR-RES ovarian it was 99.5%; with T-47D breast, 106%.
As to `CN(C)/C=C1\SC(=Nc2ccc(Cl)cc2)NC1=O`, the growth is 108% in the assay with RPMI-8226 leukemia; 97.8% in the assay on OVCAR-8 ovarian; 96% in the assay on OVCAR-5 ovarian; 108% with OVCAR-4 ovarian; 104% in the assay on SK-OV-3 ovarian; 102% with IGROV1 ovarian. For the same compound, the growth was 107% in the assay on OVCAR-3 ovarian, 95.5% in the assay on HS 578T breast, 102% with NCI/ADR-RES ovarian and 105% in the assay with T-47D breast.

These data come from PubChem BioAssay (NCI).
